These results are taken from the supplement of paper PMC11001985.

A number with no mark means an inactive call.

Chain of UniProt P30626 (P30626 whole entry): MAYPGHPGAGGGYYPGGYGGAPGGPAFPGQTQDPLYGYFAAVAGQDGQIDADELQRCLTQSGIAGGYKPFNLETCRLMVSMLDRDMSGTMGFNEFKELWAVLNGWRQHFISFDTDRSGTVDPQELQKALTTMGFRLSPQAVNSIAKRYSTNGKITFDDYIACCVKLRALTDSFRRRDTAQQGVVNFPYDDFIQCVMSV
Chain of UniProt Q6YHK3 (Q6YHK3 whole entry): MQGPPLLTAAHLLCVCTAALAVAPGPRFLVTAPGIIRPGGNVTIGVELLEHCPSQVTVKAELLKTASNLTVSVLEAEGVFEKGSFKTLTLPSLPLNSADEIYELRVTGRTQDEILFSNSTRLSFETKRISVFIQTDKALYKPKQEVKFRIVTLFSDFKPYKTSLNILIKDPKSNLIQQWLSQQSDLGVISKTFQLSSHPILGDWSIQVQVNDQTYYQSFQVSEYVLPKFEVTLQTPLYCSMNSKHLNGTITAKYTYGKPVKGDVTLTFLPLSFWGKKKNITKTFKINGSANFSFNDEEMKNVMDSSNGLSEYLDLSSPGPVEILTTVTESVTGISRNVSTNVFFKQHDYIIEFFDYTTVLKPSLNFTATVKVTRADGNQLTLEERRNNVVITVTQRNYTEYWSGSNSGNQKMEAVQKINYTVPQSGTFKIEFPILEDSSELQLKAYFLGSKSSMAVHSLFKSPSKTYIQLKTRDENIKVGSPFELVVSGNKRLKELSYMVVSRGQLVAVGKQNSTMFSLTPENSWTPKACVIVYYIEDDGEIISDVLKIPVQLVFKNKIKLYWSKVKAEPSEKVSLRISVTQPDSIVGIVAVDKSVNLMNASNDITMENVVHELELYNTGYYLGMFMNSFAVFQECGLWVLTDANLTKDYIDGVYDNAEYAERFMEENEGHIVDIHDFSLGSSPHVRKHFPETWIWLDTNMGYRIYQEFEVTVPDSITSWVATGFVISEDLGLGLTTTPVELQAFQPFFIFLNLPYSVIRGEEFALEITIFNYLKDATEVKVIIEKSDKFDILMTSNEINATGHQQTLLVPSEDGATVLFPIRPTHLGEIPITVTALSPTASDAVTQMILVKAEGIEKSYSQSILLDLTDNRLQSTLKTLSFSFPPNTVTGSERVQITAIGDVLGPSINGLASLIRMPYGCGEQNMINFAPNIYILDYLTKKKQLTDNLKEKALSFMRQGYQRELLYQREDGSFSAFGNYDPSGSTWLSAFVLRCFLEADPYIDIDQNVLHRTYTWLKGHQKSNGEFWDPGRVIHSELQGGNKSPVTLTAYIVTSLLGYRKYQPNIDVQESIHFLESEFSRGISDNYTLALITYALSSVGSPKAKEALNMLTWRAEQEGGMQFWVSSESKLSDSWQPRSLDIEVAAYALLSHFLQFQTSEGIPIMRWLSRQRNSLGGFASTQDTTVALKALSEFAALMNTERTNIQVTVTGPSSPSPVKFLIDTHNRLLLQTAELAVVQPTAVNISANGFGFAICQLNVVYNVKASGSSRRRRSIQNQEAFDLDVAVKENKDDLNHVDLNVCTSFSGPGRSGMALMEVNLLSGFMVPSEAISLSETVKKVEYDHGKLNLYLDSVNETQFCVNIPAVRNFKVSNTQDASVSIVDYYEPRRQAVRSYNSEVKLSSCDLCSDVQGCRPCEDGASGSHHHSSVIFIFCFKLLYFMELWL
Chain of UniProt P13667 (P13667 whole entry): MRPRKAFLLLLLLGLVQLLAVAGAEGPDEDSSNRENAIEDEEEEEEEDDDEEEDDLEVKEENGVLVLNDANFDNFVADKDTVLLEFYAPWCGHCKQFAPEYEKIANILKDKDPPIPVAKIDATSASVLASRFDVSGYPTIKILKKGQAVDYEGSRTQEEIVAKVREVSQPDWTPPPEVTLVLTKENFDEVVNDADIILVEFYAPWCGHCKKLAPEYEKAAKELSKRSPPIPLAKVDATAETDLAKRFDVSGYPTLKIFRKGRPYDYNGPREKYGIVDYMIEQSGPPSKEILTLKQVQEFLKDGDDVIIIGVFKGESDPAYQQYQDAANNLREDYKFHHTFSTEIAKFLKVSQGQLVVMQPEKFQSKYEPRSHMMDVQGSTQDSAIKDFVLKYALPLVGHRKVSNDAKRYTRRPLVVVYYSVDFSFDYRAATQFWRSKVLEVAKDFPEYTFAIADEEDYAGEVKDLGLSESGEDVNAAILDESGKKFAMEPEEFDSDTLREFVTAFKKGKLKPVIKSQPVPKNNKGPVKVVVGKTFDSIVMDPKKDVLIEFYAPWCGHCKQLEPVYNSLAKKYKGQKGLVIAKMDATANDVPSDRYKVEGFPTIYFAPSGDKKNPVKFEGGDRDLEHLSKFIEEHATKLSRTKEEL
Chain of UniProt Q96TA1 (Q96TA1 whole entry): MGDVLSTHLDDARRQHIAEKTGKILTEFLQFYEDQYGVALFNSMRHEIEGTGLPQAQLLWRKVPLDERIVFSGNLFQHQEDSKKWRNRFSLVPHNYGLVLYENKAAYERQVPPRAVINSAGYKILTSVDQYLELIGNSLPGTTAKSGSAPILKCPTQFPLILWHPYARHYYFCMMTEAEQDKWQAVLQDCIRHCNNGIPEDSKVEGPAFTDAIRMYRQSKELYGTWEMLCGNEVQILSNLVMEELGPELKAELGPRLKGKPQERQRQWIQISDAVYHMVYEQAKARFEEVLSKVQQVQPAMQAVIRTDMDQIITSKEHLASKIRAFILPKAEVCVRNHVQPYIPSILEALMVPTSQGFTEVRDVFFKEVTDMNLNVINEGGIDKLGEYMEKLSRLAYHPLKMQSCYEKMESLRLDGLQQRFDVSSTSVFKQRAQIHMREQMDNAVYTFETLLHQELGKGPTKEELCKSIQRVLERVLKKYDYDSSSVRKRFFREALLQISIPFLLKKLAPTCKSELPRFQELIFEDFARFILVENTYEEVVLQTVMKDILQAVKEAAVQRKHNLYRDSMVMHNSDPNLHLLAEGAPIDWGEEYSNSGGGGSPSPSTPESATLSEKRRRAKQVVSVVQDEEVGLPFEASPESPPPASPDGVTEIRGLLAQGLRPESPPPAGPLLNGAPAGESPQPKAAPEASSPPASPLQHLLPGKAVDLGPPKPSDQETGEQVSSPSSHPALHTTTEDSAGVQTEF
Chain of UniProt P38159 (P38159 whole entry): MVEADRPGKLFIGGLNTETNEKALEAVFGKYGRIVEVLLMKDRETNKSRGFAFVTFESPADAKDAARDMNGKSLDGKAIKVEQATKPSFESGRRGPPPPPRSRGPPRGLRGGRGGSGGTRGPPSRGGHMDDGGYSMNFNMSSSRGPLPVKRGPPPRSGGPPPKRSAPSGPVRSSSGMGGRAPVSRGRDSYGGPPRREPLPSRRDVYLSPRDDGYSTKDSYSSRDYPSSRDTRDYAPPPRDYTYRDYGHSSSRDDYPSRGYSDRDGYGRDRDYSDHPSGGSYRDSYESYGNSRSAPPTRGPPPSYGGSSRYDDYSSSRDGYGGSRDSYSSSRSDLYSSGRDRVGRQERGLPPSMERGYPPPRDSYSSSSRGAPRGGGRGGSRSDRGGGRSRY
Chain of UniProt Q6EMK4 (Q6EMK4 whole entry, looked up): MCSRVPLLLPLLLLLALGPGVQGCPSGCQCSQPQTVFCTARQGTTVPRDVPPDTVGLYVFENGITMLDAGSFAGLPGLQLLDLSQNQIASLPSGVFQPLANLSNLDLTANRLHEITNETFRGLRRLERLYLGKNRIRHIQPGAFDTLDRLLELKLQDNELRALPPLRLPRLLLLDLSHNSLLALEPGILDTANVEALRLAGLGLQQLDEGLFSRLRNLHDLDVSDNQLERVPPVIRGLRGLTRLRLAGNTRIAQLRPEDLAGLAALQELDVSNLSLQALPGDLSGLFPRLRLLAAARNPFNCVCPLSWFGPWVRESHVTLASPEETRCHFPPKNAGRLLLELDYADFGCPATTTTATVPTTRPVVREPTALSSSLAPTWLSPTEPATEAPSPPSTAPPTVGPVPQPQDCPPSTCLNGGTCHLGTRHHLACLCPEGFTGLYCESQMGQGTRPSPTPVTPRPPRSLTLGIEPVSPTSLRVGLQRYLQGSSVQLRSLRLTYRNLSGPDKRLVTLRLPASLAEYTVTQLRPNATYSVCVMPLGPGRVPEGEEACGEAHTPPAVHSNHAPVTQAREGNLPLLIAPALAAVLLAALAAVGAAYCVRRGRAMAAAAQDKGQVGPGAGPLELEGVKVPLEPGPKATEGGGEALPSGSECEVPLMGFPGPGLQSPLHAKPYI
Chain of UniProt P23142 (P23142 whole entry): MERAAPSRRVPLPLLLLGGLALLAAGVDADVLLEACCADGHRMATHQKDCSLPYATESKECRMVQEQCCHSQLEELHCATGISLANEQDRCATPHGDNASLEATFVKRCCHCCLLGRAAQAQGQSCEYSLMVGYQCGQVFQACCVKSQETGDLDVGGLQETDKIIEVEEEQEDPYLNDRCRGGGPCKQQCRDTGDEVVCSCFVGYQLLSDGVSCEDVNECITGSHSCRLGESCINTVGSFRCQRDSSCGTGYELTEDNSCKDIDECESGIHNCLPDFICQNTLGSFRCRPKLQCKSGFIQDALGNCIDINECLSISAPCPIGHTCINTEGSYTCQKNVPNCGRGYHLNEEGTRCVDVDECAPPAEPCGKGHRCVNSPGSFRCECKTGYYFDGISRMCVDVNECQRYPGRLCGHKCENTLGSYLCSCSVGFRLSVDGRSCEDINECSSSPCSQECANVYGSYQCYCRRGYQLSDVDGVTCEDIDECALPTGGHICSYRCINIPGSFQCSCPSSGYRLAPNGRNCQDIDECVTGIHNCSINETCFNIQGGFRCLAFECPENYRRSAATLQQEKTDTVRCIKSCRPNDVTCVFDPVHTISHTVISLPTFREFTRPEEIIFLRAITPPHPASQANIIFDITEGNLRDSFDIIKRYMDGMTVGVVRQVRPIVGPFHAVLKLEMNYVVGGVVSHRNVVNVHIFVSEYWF
Chain of UniProt P51153 (P51153 whole entry): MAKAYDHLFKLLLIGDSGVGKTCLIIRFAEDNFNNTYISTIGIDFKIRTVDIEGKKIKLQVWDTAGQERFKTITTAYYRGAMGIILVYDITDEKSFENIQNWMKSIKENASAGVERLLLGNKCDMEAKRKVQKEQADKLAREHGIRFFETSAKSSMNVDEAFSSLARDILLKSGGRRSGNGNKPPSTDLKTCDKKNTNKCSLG

Compound in the assay: C#CCNC(=O)CCSSCCC(=O)NCCc1ccc(C=O)c(C=O)c1
In words: lysine labeling ratio R10:1 (500 µM / 50 µM probe), SILAC-ABPP in living cells; higher = lower intrinsic lysine reactivity toward the probe, active = 2 or less. The following applies: HeLa; probe concentrations 500 vs 50 µM. The gist of the method: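 In PBS at room temperature, living HeLa cells grown with SILAC light or heavy labels were treated with 50 µM or 500 µM of an alkyne-tagged, disulfide-linked lysine probe, with label swaps in both directions. Analysis was by LC-MS/MS on a TIMS-TOF Pro after click to biotin-azide, neutravidin capture and DTT release. For each lysine, R is the median across forward and reverse replicates of the filtered median high-probe/low-probe MS1 peptide ratio, capped at 20.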
As for UniProt P16144 (lysine site: K388), the “lysine labeling ratio R10:1” value is 0.94 (active). “GPI (lysine site: K366) (UniProt P06744)”: the “lysine labeling ratio R10:1” value was 2.81. Consider “CD9 (lysine site: K135) (UniProt P21926)”, for which the “lysine labeling ratio R10:1” value is 3.43. “FRAS1 (lysine site: K2523) (UniProt Q86XX4)”: the “lysine labeling ratio R10:1” value is 2.03. On to “FBLN1 (lysine site: K187) (UniProt P23142)”, for which the “lysine labeling ratio R10:1” value is 2.05. Take “RAB13 (lysine site: K172) (UniProt P51153)”: the “lysine labeling ratio R10:1” value was 4.07. Take UniProt P62851 (lysine site: K114): the “lysine labeling ratio R10:1” value was 2.69. Then “DSG2 (lysine site: K362) (UniProt Q14126)”, with 1.02 (active).

Regarding FAS (lysine site: K94) (UniProt P25445), the “lysine labeling ratio R10:1” value is 2.69. UniProt Q96TA1 (lysine site: K479): the “lysine labeling ratio R10:1” value was 2.71. Next, “NECTIN3 (lysine site: K255) (UniProt Q9NQS3)”: 4.2; “HEG1 (lysine site: K1073) (UniProt Q9ULI3)”: 3.38.

For “TGFBR3 (lysine site: K685) (UniProt Q03167)”, the “lysine labeling ratio R10:1” value was 1.81 (active). For the target UniProt P62805 (lysine site: K32), the “lysine labeling ratio R10:1” value is 7.5. Then “VASN (lysine site: K506) (UniProt Q6EMK4)”, with 5.1; and “PDIA4 (lysine site: K245) (UniProt P13667)”, with 1.07 (active). On to “RBMX (lysine site: K163) (UniProt P38159)”, for which the “lysine labeling ratio R10:1” value was 3.88. On to “SRI (lysine site: K146) (UniProt P30626)”, for which the “lysine labeling ratio R10:1” value was 4.33. “TFPI (lysine site: K101) (UniProt P10646)”: the “lysine labeling ratio R10:1” value is 7.9. For “THRAP3 (lysine site: K346) (UniProt Q9Y2W1)”, the “lysine labeling ratio R10:1” value was 2.43. Next, “CD109 (lysine site: K494) (UniProt Q6YHK3)”: 8.05; “EPRS (lysine site: K666) (UniProt P07814)”: 0.985 (active). For the target UniProt P62899 (lysine site: K75), the “lysine labeling ratio R10:1” value is 2.92.
